The campaign covered roughly 320,000 compounds. About 9,100 (2.8%) were called active. Where a call stands in place of a potency, no number is given. Roughly 3% stayed inconclusive and do not appear here. The full list was thinned out, with actives kept by preference. Unmarked numbers belong to inactive results. The call rests on the fitted dose curve; in most records, active means well fitted activation curve with a large enough effect; inconclusive means small, poorly fitted or top-dose-only effect; inactive means no such curve, though single readings can be large or run the other way.
Potency means the concentration at half of the fitted maximal effect.

The assay in a line: qHTS Assay for Rab9 Promoter Activators. Further: nearly all actives have a fitted effect of over 60% in size. The conditions noted are these: Huh7 Rab9 promoter-luciferase reporter, luminescence, 24 h; series mostly up to 9.22 µM. In a few lines: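 Quantitative HTS format; Huh7 Rab9-luciferase reporter cells (1500/well) receive compound 2 h post-plating, incubate 24 h at 37 °C, then get luciferase reagent for 10 min before luminescence reading.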
A general note: In qHTS, concentration-response curves come from the screen itself.
Regarding `Cc1sc2ncn(CC(=O)NCCCC(=O)NCc3ccc(F)cc3)c(=O)c2c1C`, the Potency entry was “inactive”.
The same measure, in the same setting: the same measure for `O=C(Nc1cc(S(=O)(=O)N2CCOCC2)ccc1OCC(F)(F)F)c1ccc(N2CCCC2=O)cc1`: “inactive”.
In the case of `O=C(CN1CCN(S(=O)(=O)/C=C/c2ccccc2)CC1)Nc1ccc(N2CCOCC2)cc1`, the Potency result is “inactive”.
`COc1ccc(CCNC(=O)COC(=O)Cc2cccc(F)c2)cc1`: the Potency result is “inactive”.
Turning to `COc1ccc(CNC(=O)CNC(=O)c2sc3ccccc3c2Cl)cc1OC`, the Potency entry is “inactive”.
For the molecule `Cc1ccc(OS(=O)Nc2cccc3nccnc23)cc1` (centres undefined), the Potency result was “inactive”.
With `Cc1cc(C)cc(NC(=O)C(OC(=O)c2ccc(O)cc2)c2ccccc2)c1` (centres undefined), the Potency result is “inactive”.
Turning to `O=C(NC1=NCCS1)c1ccc(Cl)s1`, the Potency was 3980 nM (active).
For `COCCN(C(=O)CSCc1ccc(C)cc1)c1c(N)n(CC(C)C)c(=O)[nH]c1=O`, the Potency entry was “inactive”.
On the same count and under the same terms, under `Cc1ccc(N/N=C2\COC(C)(C)CC2=O)cc1` stands 3160 nM (active); under `Cc1ccc(C(=O)Nc2ncccc2C)cc1S(=O)(=O)N1CCOCC1`, “inactive”; under `CCN(C(=O)CSc1ncnc2sccc12)c1c(N)n(Cc2ccccc2)c(=O)[nH]c1=O`, “inactive”.
`O=C(NCc1ccc2c(c1)OCO2)c1ccc(Cl)s1`: the Potency result was “inactive”.
Consider `Cc1ccc(NC(=O)COC(=O)C2C3CC4OC(=O)C2C4C3)cc1Cl` (centres undefined), for which the Potency entry is “inactive”.
Take `CCc1nnc(NC(=O)c2cc(S(=O)(=O)N3CCCCC3)ccc2C)s1`: the Potency result is “inactive”.
For `CCN(CC)c1ccc(C(=O)N/N=C/c2ccc(N3CCOCC3)cc2)cc1`, the Potency entry was “inactive”.
As for `CCOC(=O)c1c(NC(=S)NC(=O)/C=C/c2cccs2)sc(C)c1C`, the Potency result was “inactive”.
Still for that read-out and setting: the same measure for `CCN(CC)C(=O)c1nc[nH]c1C(=O)N(C)Cc1ccccc1`: “inactive”.
Consider `O=C1OC2(CCCCC2)CC2=C1C1O[C@](c3ccsc3)(Cc3ccccc31)O2`, for which the activation, negative = inhibition is 1.46% [at 1.84 µM].
As to `O=C(Nc1cccc2cccnc12)c1cccc(Cl)c1`, the Potency result was “inactive”.
As to `O=C(CN1C(=O)NC2(CCOc3ccccc32)C1=O)NCc1ccc(F)cc1` (centres undefined), the Potency entry is “inactive”.
For the molecule `CC(C)(C)OC(=O)NCCCCCNC(=O)c1[nH]cnc1C(=O)Nc1nccs1`, the Potency entry is “inactive”.
As for `Cc1ccc(SCCC(=O)NC(C(C)C)C(C)C)cc1`, the Potency entry is “inactive”.
On to `c1ccc(CSc2nnc(-c3ccco3)n2Cc2ccccc2)cc1`, for which the Potency was 3550 nM (active).
On the same count and under the same terms, under `CC(=O)c1sc(NC(=O)c2ccc(C)cc2)nc1C` stands 1780 nM (active); under `Clc1ccc(-n2nnnc2-c2cnc(-c3ccccn3)nc2-c2cccs2)cc1`, “inactive”.
For `Cc1ccc(-c2csc(NC(=O)Cn3[nH]c(=O)c4ccccc4c3=O)n2)cc1`, the Potency entry is “inactive”.
On to `COC(=O)c1ccc(NC(=O)c2ccco2)cc1`, for which the Potency is 2820 nM (active).
For the molecule `O=C(NCCC1=CCCCC1)c1ccc(Cl)c([N+](=O)[O-])c1`, the Potency result is “inactive”.
For the molecule `COc1ccc(C2Nc3ccccc3C(=O)N2Cc2ccccc2)cc1Cn1nnc2ccccc21` (centres undefined), the Potency result was “inactive”.
Take `CCc1ccc(N(CC(=O)NCc2cccnc2)S(=O)(=O)c2ccccc2)cc1`: the Potency was 3550 nM (active).
On the same count and under the same terms, the same measure for `O=C(CNC(=O)C(c1ccccc1)c1ccccc1)N/N=C\c1ccc2c(c1)OCO2`: “inactive”; for `CCOc1ccc(OCC(=O)OC(C)C(=O)NC2CCCCC2C)cc1` (centres undefined): “inactive”; for `COc1cc([N+](=O)[O-])ccc1NC(=O)COC(=O)CCOc1ccc(C)cc1`: “inactive”.
Turning to `CN(CC(=O)Nc1ccc(Cl)cc1)CC(=O)Nc1cccc2ccccc12`, the Potency result is “inactive”.
On the same count and under the same terms, the same measure for `Cc1ccc(OCC(=O)N2CCN(S(=O)(=O)c3ccc(Cl)s3)CC2)cc1C`: “inactive”.
As for `CC(OC(=O)Cc1ccc(F)cc1)C(=O)N1CCc2ccccc21` (centres undefined), the Potency entry was “inactive”.
Still for that read-out and setting: the same measure for `CCOC(=O)CSc1nnc(-c2ccc([N+](=O)[O-])cc2)o1`: “inactive”; for `O=C(N/N=C/c1ccc([N+](=O)[O-])cc1)C(=O)N1CCCC1`: “inactive”; for `CCN(CC(=O)Nc1ccccc1OC)C(=O)CC1CC2CCC1C2` (centres undefined): “inactive”.
Consider `COc1ccccc1CNC(=O)COC(=O)c1sc(C)nc1C`, for which the Potency entry was “inactive”.
As for `O=C(NCCCc1ccccc1)c1cc(COc2c(F)cccc2F)on1`, the Potency result was “inactive”.
With `COC(=O)c1ccc(C)c(NC(=O)C2CC(=O)N(C3CCCC(C)C3C)C2)c1` (centres undefined), the Potency result is “inactive”.
As for `Nc1c(C(=O)NCc2ccccc2)sc2nc3c(cc12)C(=O)CCC3`, the Potency entry is “inactive”.
Turning to `O=C(NCC(=O)N1CCCCCCC1)c1ccccc1Cl`, the Potency entry was “inactive”.
Turning to `Nc1ccc(-c2nnc(-c3ccccc3)o2)cc1`, the Potency was 3980 nM (active).
Take `CCOc1ccc(C(=O)CCC(=O)NC2=NCCS2)cc1`: the Potency result is “inactive”.
Regarding `COC(=O)[C@@H]1CCCN1C(=O)c1cc(COc2cccc3cccnc23)on1`, the Potency result is “inactive”.
On to `Fc1ccccc1/C=N/n1c(-c2cccnc2)n[nH]c1=S`, for which the Potency result was “inactive”.
Same read-out and setting: the same measure for `CCCCc1ccc(NC(=S)N2CCCC(CO)C2)cc1` (centres undefined): 2820 nM (active); for `Cc1cccc2cc3c(N)c(C(=O)N4CCCc5ccccc54)sc3nc12`: “inactive”.
Turning to `COc1cccc(C(=O)Nc2cc3c(cc2Br)OCCCO3)c1`, the Potency is 2820 nM (active).
As to `N#CC1(NC(=O)COC(=O)CCN=C2NS(=O)(=O)c3ccccc32)CCCCC1`, the Potency entry was “inactive”.
Regarding `Cc1c(NS(=O)(=O)c2cc(C(=O)NCCc3ccc(F)cc3)cc(Cl)c2Cl)c(=O)n(-c2ccccc2)n1C`, the Potency result was “inactive”.
Take `CC(NC(=O)c1cccc(S(=O)(=O)N2CCc3ccccc3C2)c1)c1ccco1` (centres undefined): the Potency result is “inactive”.
`CCCN(CCC)c1ccc(C(O)c2nnc(-c3ccccc3)o2)cc1` (centres undefined): the Potency result was “inactive”.
For `CN(C)CCN=c1cc(-c2ccccc2)oc2ccc(Cl)cc12`, the Potency was 2820 nM (active).
On to `O=C(Nc1ccncc1)c1c(F)cccc1F`, for which the Potency entry is “inactive”.
Same read-out and setting: under `O=C(Nc1cc(Cl)ccc1N1CCOCC1)c1ccc(N2CCCC2=O)cc1` stands “inactive”.
As to `O=C(NCC1(N2CCCCC2)CCCCC1)c1ccc(NS(=O)(=O)c2ccc(F)cc2)cc1`, the Potency entry was “inactive”.
As for `O=C(/C=C/c1ccccc1[N+](=O)[O-])OCC(=O)N1CCCC1`, the Potency result was “inactive”.
`COc1cc(C(=O)NNC(=O)CN2C(=O)NC3(CCCC3)C2=O)cc(OC)c1OC`: the Potency result is “inactive”.
As for `CN(CC(=O)Nc1cccc(F)c1)C(=O)CC1CCCC1`, the Potency entry was “inactive”.
`O=C(COC(=O)c1ccncc1)c1ccccc1`: the Potency entry was “inactive”.
`CCOc1ccc(N/C=C/C(=O)c2ccccc2)cc1`: the Potency was 316 nM (active).
As for `Cc1ccc2nc(SCC(=O)NC3CCCC3)[nH]c2c1`, the Potency result was “inactive”.
On the same count and under the same terms, the same measure for `O=C(CSCc1ccccc1)N1CCc2ccccc21`: 1780 nM (active); for `CC(=O)/C(C)=N/O`: “inactive”.
For the molecule `CCSc1nnc(NC(=O)c2ccc(C)cc2)s1`, the Potency was 2240 nM (active).
`CCCCC/C=C/C1=CC(=O)C[C@H](c2ccc(Cl)cc2)C1`: the Potency entry is “inactive”.
Still for that read-out and setting: under `CC(=O)Nc1ccc(/C=N/NC(=O)c2cccs2)cc1` stands 1260 nM (active); under `O=C(/C=C/c1ccc2c(c1)OCO2)NCc1ccc(F)cc1`, “inactive”.
Take `CC1CCN(C(=O)COC(=O)c2cc(=O)[nH]c3ccccc23)CC1`: the Potency is 2510 nM (active).
In the case of `N/C(=N\OC(=O)c1cc(-c2ccccc2)nc2ccccc12)c1ccncc1`, the Potency entry is “inactive”.
As for `C/C=C(/C)C(=O)O[C@@H]1c2cc3c(c4c2[C@@]2(CO4)C(=O)C(OC)=C(OC)C=C2C[C@@H](C)[C@H]1C)OCO3`, the Potency result is “inactive”.
The same measure, in the same setting: under `CCC(C)NC(=O)CCCc1ccccc1` (centres undefined) stands “inactive”; under `CN(Cc1ccccc1)C(=O)c1ccc(COc2ccccc2)cc1`, “inactive”.
On to `COc1ccc(F)cc1C(=O)COC(=O)c1n[nH]c(=O)c2ccccc12`, for which the Potency result is “inactive”.
Turning to `COc1ccc(CC(=O)c2ccc(O)cc2O)cc1OC`, the Potency result was “inactive”.
As for `COc1nc(-c2ccc(Cl)cc2)ccc1-c1noc(-c2cccs2)n1`, the Potency result was “inactive”.
With `CCn1c(SCC(=O)NCC2CCCO2)nc2ccccc21` (centres undefined), the Potency entry is “inactive”.
As for `Cc1cccc(N(Cc2ccccc2)C(=O)c2ccccc2F)c1`, the Potency result is “inactive”.
`Cc1cc(N)n2nc(-c3ccc(C(C)(C)C)cc3)cc2n1`: the Potency is 2510 nM (active).
Same read-out and setting: the same measure for `COc1ccc(Cl)cc1NC(=O)CN(C)C(=O)c1ccc2n[nH]nc2c1`: “inactive”; for `Cc1noc(C)c1C(=O)NCC1COc2ccccc2O1` (centres undefined): “inactive”; for `COC(=O)c1c(NC(C)=O)sc(C(=O)Nc2ccccc2OC)c1C`: “inactive”.
`CCOC(=O)c1cc(-c2ccccc2C)n(Cc2cc(C)no2)n1`: the Potency result was “inactive”.
With `CC(=O)c1c(C)[nH]c(C(=O)N2CCN(S(=O)(=O)c3ccc(F)c(F)c3)CC2)c1C`, the Potency result was “inactive”.
Still for that read-out and setting: under `Cc1ccc2nc(-c3ccc(Br)cc3)cn2c1` stands 316 nM (active).
On to `O=C(Nc1ccc(O)cc1)c1ccc(NC(=O)c2ccco2)cc1`, for which the Potency result is “inactive”.
Take `CSc1ccccc1NC(=O)COC(=O)CCCOc1ccc(C)cc1`: the Potency entry was “inactive”.
As to `O=C(N/N=C/C=C/c1ccco1)c1cccs1`, the Potency was 4470 nM (active).
On to `COc1ccccc1/C=C/C(=O)OCC(=O)NC1CCCCCC1`, for which the Potency entry was “inactive”.
With `Cc1nc2ccccc2c(-c2ccccc2)c1C(=O)c1ccccc1`, the Potency result is “inactive”.
`C/C(=N\NC(=O)OC(C)(C)C)c1ccc[nH]1`: the Potency was 2820 nM (active).
Regarding `CN(CCN1CCOCC1)Cc1nc(-c2ccc3c(c2)OCO3)no1`, the Potency entry is “inactive”.
In the case of `CCCCCc1c(C)nc(N2CCN(Cc3ccc4c(c3)OCO4)CC2)[nH]c1=O`, the Potency result is “inactive”.
Consider `CS(=O)(=O)c1ccc2nc(NC(=O)C3CCCCC3)sc2c1`, for which the Potency result was “inactive”.
Same read-out and setting: the same measure for `O=C(O)CSc1ccc(S(=O)(=O)N2CCCC2)cn1`: “inactive”; for `O=C(Nc1ccc2sc3ccccc3c(=O)c2c1)c1ccccc1Cl`: 2820 nM (active).
Still for that read-out and setting: the same measure for `O=C(O)C1CCN(C(=O)OCc2ccccc2)CC1`: 4470 nM (active).
On to `CSc1ccccc1OCc1cc(C(=O)N2C[C@H]3CC[C@H]2C3)no1`, for which the Potency was 2820 nM (active).
Turning to `O=C(CSc1nc2ccccc2c(=O)n1CCCO)NC1CC1`, the Potency entry is “inactive”.
As to `CCOc1ccc(S(=O)(=O)N2CCCCC2)cc1NC(=O)CN1CCCC1c1cccs1` (centres undefined), the Potency entry was “inactive”.
Regarding `CN(C)c1ccnc2sc3c(=O)n(Cc4ccccc4)cnc3c12`, the Potency result is “inactive”.
For `CN(C)S(=O)(=O)c1cccc(NC(=S)N/N=C/C(=O)c2ccccc2)c1`, the Potency entry is “inactive”.
Regarding `CN(CCO)Cc1csc2ccc(Br)cc12`, the Potency result was “inactive”.
With `O=C(NCc1ccco1)c1cccn2c(=O)c3c4c(sc3nc12)CCCC4`, the Potency entry is “inactive”.
The same measure, in the same setting: the same measure for `O=C(COC(=O)c1ccc(Oc2ccccc2)cc1)Nc1nnc(-c2ccccc2)o1`: “inactive”.

Values taken from PubChem BioAssay AID485297 (National Center for Advancing Translational Sciences (NCATS), 2010).
